ATXN viability: cell viability loss in ATXN counter-screen; S2 cells (HEK-293 line with an ATXN2-luciferase reporter) viability, CellTiter-Fluor protease fluorescence, 24 h; actives 0.49% (n = 400,000); Potency, µM (titrated, usually from 56.7 µM), most hits filed as cytotoxic; AID 651635; further: potency means the concentration at half of the fitted maximal effect; nearly all actives have a fitted effect of over 40% in size
D3 ag: agonists of human D3 dopamine receptor; AID 652048; actives 0.58% (n = 410,000); D3R DiscoveRx beta-arrestin cells, luminescence, 90 min; max activation, %; P35462; in the data active means max activation above about 30%; further: 0% is about no effect
Target sequence (P35462 whole entry, looked up): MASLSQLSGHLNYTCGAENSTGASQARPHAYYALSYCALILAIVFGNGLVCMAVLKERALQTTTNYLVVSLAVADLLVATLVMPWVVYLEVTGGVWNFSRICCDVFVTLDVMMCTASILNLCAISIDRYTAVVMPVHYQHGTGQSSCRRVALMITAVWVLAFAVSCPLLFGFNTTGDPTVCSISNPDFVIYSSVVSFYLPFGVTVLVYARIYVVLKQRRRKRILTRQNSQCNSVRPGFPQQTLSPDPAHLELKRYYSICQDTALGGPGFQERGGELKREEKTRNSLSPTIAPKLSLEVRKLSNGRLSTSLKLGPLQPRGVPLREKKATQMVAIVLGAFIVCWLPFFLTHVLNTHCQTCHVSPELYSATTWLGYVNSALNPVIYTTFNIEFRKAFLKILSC
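Cells at 1500/well, incubated overnight, then treated with pinned compounds (dopamine as control) for 90 min at 37 degrees C. DiscoveRx reagent added for 30 - 60 minutes at room temperature; luminescence read.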
IL1B secr inh: inflammasome signaling inhibition, IL-1 beta readout; THP-1 LPS/ATP IL-1B secretion, AlphaLISA, 16 h; active compounds read low; activity change, % at 57.5 µM; actives 4.7% (n = 360,000); in the data active means activity change below about -50%; inconclusive means mostly about -30% to -49%; further: on the % scale 0 is the no-effect control and ±100 the full control effect
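THP-1 cells pretreated 1 hr with compounds (up to 57.5 uM final), then stimulated with LPS (250 ng/mL final) plus ATP (1.25 mM final); secreted IL-1B measured by AlphaLISA after 16 hr, decreased signal indicating inhibition.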
ATXN2 expr inh: inhibitors of ATXN2 expression | actives 0.72% (n = 360,000) | HEK-293 ATXN2-luciferase reporter, luminescence, 24 h | Potency, µM (top dose mostly 57 µM), without a hit: at the top dose activity change, negative = inhibition, hits mostly inhibitors; further: potency means the concentration at half of the fitted maximal effect; on the % scale 0 is the no-effect control and ±100 the full control effect; nearly all actives have a fitted effect of over 55% in size
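ATXN2-luciferase reporter cells (luciferase flanked by upstream and downstream ATXN2 gene portions) were treated 24 h at 37 °C with compounds at up to 57 uM. SteadyGlo luminescence gave expression; GF-AFC fluorescence gave viability.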
a7 integrin act: activates integrin-mediated alleviation for muscular dystrophy; alpha7betagal myoblasts, beta-gal FDG fluorescence, 48 h; Potency, µM (series often up to 38.3 µM), inactives show at the highest dose activation, hits mostly activators; actives 0.064% (n = 350,000);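 further: potency means the concentration at half of the fitted maximal effect; 100% = response of the positive control SU9516; nearly all actives have a fitted effect of over 60% in size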
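alpha7betagal+/- myoblasts (passage 13, 250/well) treated 48 h at 37C with compounds at 1:260 dilution of DMSO stock. Lysed, then beta-galactosidase activity read as FDG fluorescence (ex 480/em 540) after 30 min, with pre-read for autofluorescence.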
D3 antag: antagonists of human D3 dopamine receptor. P35462. D3R cells, DiscoveRx beta-arrestin luminescence, antagonist mode; active compounds read low. max response, negative = inhibition, %. actives 2.5% (n = 360,000). AID 652054; in the data active means max response below about -50%; inconclusive means no clear call, values can overlap the other calls; further: on the % scale 0 is the no-effect control and ±100 the full control effect
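Cells expressing the human receptor were seeded at 1500 cells/well, incubated overnight at 37 degrees C in 5% CO2, then exposed to library compounds with dopamine controls for 90 minutes at 37 degrees C before luminescent detection.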
Active calls of the source: *; i = inactive; ? = inconclusive; . = no result shown; ! = not active in a repeat; [ ] = remark or other dose. Shown are actives, neighbours in structure and some others; about 7% of the full set was active somewhere. Unless noted, the call rests on the fitted dose curve; in most records, active means well fitted curve in the direction sought with a large enough effect; inconclusive means small, poorly fitted or top-dose-only effect, or another doubt; inactive means no such curve, though single readings can be large; an effect the other way counts as inactive or inconclusive.

SMILES	ATXN viability	D3 ag	IL1B secr inh	ATXN2 expr inh	a7 integrin act	D3 antag
CCOC(=O)c1c(N)n(CCN2CCCCC2)c2nc3ccccc3nc12	?	1	-83*	?	-42%	-27
COc1ccc(N2C(=O)/C(=C/c3ccc(C)o3)C(=O)NC2=S)c(OC)c1	i	4	9	.	1%	11
C[C@@H]1CN([C@H](C)CO)C(=O)c2c(c3ccccc3n2C)-c2ccccc2CO[C@@H]1CN(C)Cc1ccc(O)cc1	?	4	?	?	-2%	1
O=[N+]([O-])c1ccc(C[n+]2c(-c3ccccc3)cc(-c3ccccc3)cc2-c2ccccc2)cc1	i	0	?	-16%	-4%	14
O=C1NCN(c2ccccc2)C12CCN(C(c1cccc3ccccc13)c1nnnn1Cc1ccccc1)CC2 (centres undefined)	.	-9	?	-39%	.	0
CC(C)c1ccc2c(c1)C(N1CCNCC1)Cc1ccc(F)cc1S2 (centres undefined)	?	-10	-97*	?	-59%	-63*
CN1[C@@H]2CC[C@H]1CC(OC1c3ccccc3CCc3ccccc31)C2 (some centres undefined)	i	-88	?	-5%	.	-91*
COc1ccc(-n2c(O)c(/C=C3\C=Nc4ccc(Br)cc43)c(=O)[nH]c2=O)cc1	i	-6	18	-15%	7%	12
Cn1c(O)c(C=Nc2ccccc2Sc2ccccc2)c(=O)n(C)c1=O	i	-3	1	3%	-3%	12
O=[N+]([O-])c1ccc(N2CC2)c([N+](=O)[O-])c1	i	-14	-14	-17%	2%	-21
CCOc1ccc(CN(CCc2ccc3c(c2)OCO3)Cc2cccc(OC)c2)cc1	i	-20	.	-2%	.	.
Cc1ccccc1C(=O)Nc1ccc2nc(SCC(=O)N(C)c3ccccc3)sc2c1	?	4	.	0%	.	.
CSc1ccc(CN2CCN(c3ccccc3C)CC2)cc1	i	-10	-17	-27%	-23%	-73*
O=C1NC(=S)NC(=O)C1=Cc1c(Cl)cccc1Cl	i	-7	-99*	?	?	-5
COc1ccccc1C(=O)Nc1ccc2nc(SCC(=O)N(C)c3ccccc3)sc2c1	?	39*	.	?	.	.
COc1ccccc1N1CCN(Cc2ccc(SC)cc2)CC1	?	-20	-6	.	0%	-107*
COc1cccc(CN2CCNCC2)c1OC	i	6	15	-8%	0%	13
Cc1ccccc1-n1c(-c2ccoc2)nc2ccccc2c1=O	i	-7	21	-19%	7%	-21
COc1ccc(-n2c(O)c(/C=C3\C=Nc4ccc(Br)cc43)c(=O)[nH]c2=O)c(OC)c1	i	4	-96*	-19%	-65%	-14
CCOC(=O)c1c(-n2c(C)cc(C=C3C(=O)NC(=O)NC3=O)c2C)sc2c1CCCC2	i	4	-15	?	-4%	-5
O=C1NC(=S)NC(=O)C1=Cc1ccc(Br)s1	?	-2	-100*	.	-63%	4
c1ccc(CCN2CCC(N3CCN(c4ccccc4)CC3)CC2)cc1	i	69*	0	12%	-7%[7.66 µM]	-24
COc1nc2ccccc2nc1N1CC1	i	-1	32	12%	.	-5
S=C(NCCc1ccccc1)N1Cc2cc(-c3ccccc3)ccc2-n2nncc2C1	?	9	-3	-26%	.	10
O=C(CCl)c1ccc(Cl)cc1Cl	11µM*!	-11	.	?	.	.
SMILES	ATXN viability	D3 ag	IL1B secr inh	ATXN2 expr inh	a7 integrin act	D3 antag
NC(=O)c1ccc(N)nc1	i	-10	8	-10%	.	-17
O=C1NC(=S)NC(=O)C1c1ccccc1	i	-10	17	2%	3%	-12
CCn1c(=O)oc2cc(NC(=O)CCl)ccc21	.	0	-100*	?	-69%	1
COc1ccc(C2=CC(c3ccc(OC)c(OC)c3)c3c(c4ccccc4oc3=O)O2)cc1OC (centres undefined)	?	0	17	.	-27%	34
CC(C)Oc1cc(-n2c(=S)[nH]c3ccccc3c2=O)c(Cl)cc1Cl	i	-19	29	-9%	3%	6
CSc1ncc(/C=C2/C(=O)NC(=O)N(c3ccc(Cl)cc3)C2=O)cn1	i	-13	58	-1%	21%	10
Cc1nn(Cc2ccccc2)c(C)c1C(=O)O	i	20	11	4%	-11%	4
CC(=O)OC1(c2ccccc2)CCN(CCc2ccccc2)CC1	?	-11	.	?	.	.
O=C1NCN(c2ccccc2)C12CCN(C(c1ccccc1OC(F)(F)F)c1nnnn1Cc1ccccc1)CC2 (centres undefined)	.	30*	0	-20%	.	92
Cc1ccc(O)c(CN2CCC3CCC(C3)C2)c1 (centres undefined)	?	1	-12	-1%	-10%	-2
CC(NCc1ccc(Cl)cc1)C(O)c1ccccc1 (centres undefined)	i	-21	-5	-5%	3%	-105*
Oc1ccc2c3c1OC1c4oc5ccccc5c4C[C@@]4(O)[C@@H](C2)N(CC2CC2)CC[C@]314 (some centres undefined)	i	6	-50*	59%	.	-19
Brc1cc2c(cc1CN1CCN(c3ccccc3)CC1)OCCO2	i	-28	-24	4%	-25%	-73*
CC(NCc1ccc(Cl)cc1Cl)C(O)c1ccccc1 (centres undefined)	i	-33	-17	15%	33%	-56*
CN1C(=O)/C(=C\c2ccc(Br)s2)C(=O)NC1=S	?	-8	-99*	?	-17%	-20
COc1ccccc1N1CCN(Cc2ccc(Cl)cc2Cl)CC1	i	-29	-3	-12%	-30%	-85*
Nc1c(C(=O)OCc2ccccc2)c2nc3ccccc3nc2n1Cc1cccs1	?	16	-90*	-26%	-55%	-13
